hcDAF12 agonist – H. contortus DAF-12 nuclear receptor activators, primary screen, cell-based, luminescence, HEK293, lit1-tk-luc reporter | HEK293 hcDAF-12 lit1-tk-luc reporter; 0% DMSO, 100% Δ7-dafachronic acid | activation, % at 6.8 µM | actives 1.4% (n = 370,000);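 active means activation above the mean of all tested compounds plus 3 SD, cut at about 5.5% in these data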;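 further: 100% = response to 3 µM Δ7-dafachronic acid high control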
esBAF inh – Bmi1 luciferase reporter increase in mESCs, primary screen, esBAF inhibitor project, mouse ES cells, Bmi1 luciferase knock-in, single point; 24 h; 100% = twice the neutral-well signal; reporter increase, % at 12.5 µM; actives 2% (n = 350,000); in the data active means activation above about 40%; inconclusive means no clear call, values can overlap the other calls;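 further: 0% = median of the plate's neutral control wells and 100% = double that signal; a rise in the Bmi1 reporter signal indicates esBAF inhibition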
Wnt act – Wnt/beta-catenin pathway activators, primary screen, cell-based, plate reader, single point; Wnt/beta-catenin reporter cell assay, activator; activation, % at 9.35 µM; actives 1.2% (n = 300,000); AID 743398, 2014; in the data active means activation above about 30%, passing the limit was not always enough; inconclusive means no clear call, values can overlap the other calls;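 further: 0% = neutral control wells and 100% = positive control wells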
hgDAF-12 ag – H. glycines DAF-12 receptor agonists, primary screen, cell-based, luminescence, HEK293, GAL4 fusion, UAS-luciferase. HEK293 GAL4-hgDAF12 UAS-luciferase reporter, agonist luminescence; normalized to butyrate control. activation, % at 6.8 µM. actives 1.8% (n = 370,000). AID 687014, 2013;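 active means activation above a cutoff set at the mean of all screened compounds plus 3 SD, cut at about 10% in these data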;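 further: 0% = DMSO wells and 100% = sodium butyrate wells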
ssDAF-12 act – S. stercoralis DAF-12 nuclear receptor activators, primary screen, cell-based, luminescence, HEK293, GRIP1 co-expression, lit1-tk-luc | Nuclear hormone receptor DAF-12 (Strongyloides stercoralis) | HEK293 ssDAF-12/GRIP1 lit1-tk-luc reporter; % of 3 µM dafachronic acid response | activation, % at 6.8 µM | actives 1% (n = 370,000) | AID 652126, 2013;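 active means activation above the mean over all tested compounds plus 3 SD, cut at about 0.9% in these data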;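 further: 0% = DMSO-only wells and 100% = 3 µM delta7-dafachronic acid wells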
DAX1 StAR inh – DAX1 (NR0B1) inhibitors on StAR promoter, primary screen, cell-based, luminescence, SF-1 (NR5A1), full-length DAX-1. AID 652010, 2013. HEK293T StAR-luciferase reporter, SF-1/DAX-1 repression relief. inhibition, % at 6.8 µM. actives 1.1% (n = 370,000);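 active means inhibition above the mean over all tested compounds plus 3 SD, cut at about 3.6% in these data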;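 further: 0% = DAX-1 cells with DMSO and 100% = cells lacking DAX-1 with DMSO; higher inhibition means more luminescence from relief of DAX-1 repression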
* = called active by the depositor; ? = inconclusive; nt = no result shown. A selection: hits, their analogues and other compounds. The true share with any hit is near 4.2%.

SMILES	hcDAF12 agonist	esBAF inh	Wnt act	hgDAF-12 ag	ssDAF-12 act	DAX1 StAR inh
Cc1onc(-c2c(Cl)cccc2Cl)c1NC(=O)NC1CCSC1 (stereo not given)	-2	nt	34*	-4	-1	-1
COCC#Cc1cnc2c(c1)C(=O)N([C@@H](C)CO)C[C@@H](C)[C@@H](CN(C)Cc1ccc3c(c1)OCO3)O2	nt	-5	nt	nt	nt	nt
Nc1c2c(nc3ccccc13)CCCC2=O	6.5*	nt	5	3	1	1
CC(=O)N/C(=C/c1ccccc1)C(=O)NC(Cc1ccccc1)C(=O)O (stereo not given)	-1	nt	0	11*	-1	0
COc1ccc(C2=NOC(CN3C(=O)c4ccccc4S3(=O)=O)C2)cc1 (stereo not given)	4	23	nt	12*	1	2
COc1ccc(Cc2nc3ccc(C(=O)NC(C)C)cc3o2)cc1	0	51*	27	3	0	0
CCOC(=O)C1(C)C=C(Nc2cccc(OC)c2)C(=O)N1c1ccccc1 (stereo not given)	-2	nt	43*	1	-1	-1
Brc1ccc(-c2csc(/N=C/N3CCOCC3)n2)cc1	1	51*	nt	5	-1	0
O=C(/C=C1\OCc2ccccc21)OCc1ccccc1	5	nt	21	12*	0	2
O=C(COC(=O)c1ccc(S(=O)(=O)N2CCOCC2)cc1)NC1CCCCCCC1	0	5	89*	3	-1	1
O=C(NCC[C@@H]1CC[C@H](NC(=O)c2cnccn2)[C@@H](CO)O1)Nc1ccc(F)cc1	nt	-4	nt	nt	nt	nt
COc1ccc(-c2noc(-c3cccc(Cl)c3)n2)cc1OC	-2	49*	11	3	-2	0
COCC(=O)Nc1ccc2c(c1)C(=O)N(C)C[C@@H](OC)[C@H](C)CN(Cc1cccc(F)c1)[C@@H](C)CO2	nt	1	nt	nt	nt	nt
Cc1cc(Cl)ccc1OCC(=O)NCc1ccncc1	-1	62*	nt	2	-1	1
Cc1ccc(C(=O)NNC(=S)NC(=O)c2ccco2)cc1	2	nt	-1	0	0	-2
O=C(Nc1ccc(F)cc1)c1ccccc1	-1	81*	-6	4	-1	1
CC(=O)Nc1cccc(-c2cn3ccccc3n2)c1	0	nt	nt	4	0	1
CC(C)C[C@H]1CN(CCCC[C@@H]2CNC(=O)C(=O)N2CC2CCCCC2)C(=O)C(=O)N1Cc1ccccc1	-2	nt	-2	11*	-1	0
C[C@H](CO)N1C[C@H](C)[C@H](CN(C)C(=O)Nc2ccc(C(F)(F)F)cc2)Oc2ccc(NC(=O)Cn3cnnn3)cc2C1=O	nt	2	nt	nt	nt	nt
O=c1c2ccccc2nc(N/N=C/c2ccc(O)cc2)n1O	1	47*	nt	4	-1	1
C[C@H]1CCCCO[C@@H](CN(C)C(=O)CCCN(C)C)[C@@H](C)CN([C@@H](C)CO)C(=O)c2cc(NC(=O)c3ccccc3)ccc2O1	nt	-5	nt	nt	nt	nt
O=C(Nc1ccccc1)C1=C[C@@H](C2CC2)C[C@@H](OCc2ccc(CO)cc2)O1	2	60*	?	5	0	0
COc1ccc(C(=O)COC(=O)c2n[nH]c3ccccc23)c(OC)c1	4	nt	20	12*	0	4.2*
CCSc1nnc(NC(=O)/C=C/c2ccco2)s1	6.0*	nt	7	9	-2	0
COc1ccc(NC(=O)Cc2ccccc2)cc1	0	57*	36*	4	0	1
COC(=O)c1ccc(N2CCN(S(=O)(=O)c3ccc4ccccc4c3)CC2)c([N+](=O)[O-])c1	-3	3	-8	-4	-2	-2
C[C@H](CO)N1C[C@H](C)[C@H](CN(C)C(=O)c2ccc3c(c2)OCO3)Oc2cc(-c3cncnc3)ccc2S1(=O)=O	nt	4	nt	nt	nt	nt
CNC[C@@H]1Oc2ccc(NC(=O)Nc3cccc4ccccc34)cc2C(=O)N([C@H](C)CO)C[C@@H]1C	nt	-10	nt	nt	nt	nt

Screening results deposited in PubChem by several laboratories.
